Bioassay records deposited in PubChem by several laboratories.
VLA-4 inh: inhibition in a human VLA-4 binding assay. VLA-4 expressing cells, ligand binding flow cytometry. inhibition, % (about 7 µM as worked out from the volumes in the protocol). hit rate 0.2% among 330,000. AID 2557; in the data active = inhibition above about 50%
ABCB6 inh 2: inhibitors of human ABC transporter ABCB6. fluorescence ratio to DMSO, % at 10 µM. K562-ABCB6 porphyrin accumulation, flow cytometry, 1 h; stronger effect = lower value. hit rate 0.19% among 360,000. AID 602162. Q9NP58;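 active = fluorescence ratio to DMSO below 75%, the collection mean minus 3 SD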;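 also: signal is porphyrin accumulated inside mitochondria; 100% equals median channel fluorescence of DMSO control wells; lower ratio means ABCB6 inhibition with less porphyrin fluorescence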
PolyA inh: blocks polyadenylation in yeast reporter cells. S. cerevisiae SKY197-pL101 polyadenylation reporter, beta-gal luminescence; efflux-impaired pdr1/pdr3 knockout yeast; score 100 = 6 SD above DMSO. activity score, % at 12 µM. hit rate 0.02% among 300,000;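 active = lowest replicate activity score at least 50, where 100 means six control SD above control mean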;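 also: yeast exposed to compound for 9 h at 30 °C; higher score means more reporter readthrough which indicates perturbed polyadenylation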
GASC-1 inh: human JMJD2C demethylase inhibition; inhibition, % at 2.35 µM; GST-JMJD2C(1-420) H3K9me3 demethylation, DELFIA europium; AID 2099; hit rate 0.069% among 330,000;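 active = more than half of a compound's replicate wells show inhibition beyond 50%, single wells judged on their own value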;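 also: signal counts dimethyl H3K9 product captured on neutravidin plate; 0% = median of DMSO wells and 100% = 0.3 times that DMSO median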
Target sequence (Q9H3R0 1-420 limits assumed): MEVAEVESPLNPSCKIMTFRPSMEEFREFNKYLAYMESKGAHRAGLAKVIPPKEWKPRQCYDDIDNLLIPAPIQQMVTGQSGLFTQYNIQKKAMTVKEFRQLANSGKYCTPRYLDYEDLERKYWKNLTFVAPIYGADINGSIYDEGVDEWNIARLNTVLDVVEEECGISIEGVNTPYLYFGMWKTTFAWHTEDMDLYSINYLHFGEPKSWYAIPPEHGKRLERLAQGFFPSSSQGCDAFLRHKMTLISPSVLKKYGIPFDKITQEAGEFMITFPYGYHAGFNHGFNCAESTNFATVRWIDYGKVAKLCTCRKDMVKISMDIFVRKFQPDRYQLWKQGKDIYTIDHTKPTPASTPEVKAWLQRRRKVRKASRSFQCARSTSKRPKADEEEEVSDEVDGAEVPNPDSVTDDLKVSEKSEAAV
VLA-4 allo CP: human VLA-4 allosteric modulation in cherry picked compounds. hit rate 2% among 1,300. U937 cells, HUTS-21 LIBS mAb binding, flow cytometry; LDV ligand present at threefold Kd. inhibition, % at 6.7 µM. shares compounds with VLA-4 inh. AID 2813; in the data active = inhibition above about 40%;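 also: 0% = ligand without compound and 100% = no ligand background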
An asterisk follows results filed as active; x = not tested or not shown; ! = not active in a repeat. The list is not random: actives were taken first. Their share in the collection is about 0.44%.

SMILES | VLA-4 inh | ABCB6 inh 2 | PolyA inh | GASC-1 inh | VLA-4 allo CP
N=c1nc(-c2ccccc2)ccn1O | 8.2 | 86.0 | 7.0 | 52.8* | x
Cc1cccc(-n2c(SCC(=O)NC3CCCC3)nnc2-c2ccoc2C)c1 | 24.3 | 99.0 | 1.3 | 1.1 | x
CCC(C)NC(=O)CSc1nc2ccccc2c(=O)n1-c1c(C)n(C)n(-c2ccccc2)c1=O (stereo not drawn) | -2.1 | 98.0 | -5.8 | 1.8 | x
CN(C(=O)COC(=O)CNC(=O)C1CCCCC1)c1ccccc1 | 2.1 | 94.0 | x | -3.0 | x
Cn1cccc1Cc1nnc(SCC(=O)NCc2ccccc2Cl)n1-c1ccc(F)cc1 | 1.6 | 101.0 | 72.8* | -3.9 | x
Cc1ccc(CNC(=O)C2CCCCN2S(=O)(=O)c2ccccc2)cc1 (stereo not drawn) | 54.7* | 96.0 | 15.5 | -13.1 | 16.1
OC1(c2cccc(C(F)(F)F)c2)CCN(Cc2nnnn2Cc2ccccc2)CC1 | 9.2 | 121.0 | 1.8 | 36.2 | x
O=C(O)CC1CCS(=O)(=O)C1 (stereo not drawn) | 10.2 | 87.0 | 11.3 | -1.8 | x
Nc1ncnc2nc[nH]c12 | 58.4*! | 95.0 | -7.0 | -29.4 | -8.6
CC(C)Oc1cccc(-c2cc(C(=O)N3CCN(c4ncccn4)CC3)c3ccccc3n2)c1 | 16.5 | 87.0 | -1.7 | -1.9 | -2.3
CCC1(CC)Cc2ccccc2-c2nc(-c3ccccc3)oc(=O)c21 | 4.2 | 70.0* | 5.5 | 5.7 | x
CC1Cc2ccccc2N1c1ncnc(N)c1[N+](=O)[O-] (stereo not drawn) | 52.6* | 99.0 | -31.3 | x | 15.6
COCCN(C(=O)c1cc(-c2ccncc2)nc2ccccc12)c1c(N)n(CC(C)C)c(=O)[nH]c1=O | -1.2 | 101.0 | 27.1 | -2.5 | x
Cc1nnc(NC(=O)CSc2ccc3nnc(-c4cccnc4)n3n2)s1 | 54.5* | x | -17.0 | -16.1 | 3.3
COCCCNC(=O)CCc1nc2cccnc2n1Cc1ccccc1 | -3.7 | 104.0 | -0.8 | 113.5 | x
CCCOc1ccc(N2C(=O)CC(N(Cc3ccc(S(N)(=O)=O)cc3)C(=O)CC)C2=O)cc1 (stereo not drawn) | -5.3 | 99.0 | 3.4 | 4.3 | -5.0
O=C(CSc1ccc2nnc(-c3cccnc3)n2n1)NCC1CCCO1 (stereo not drawn) | -20.2 | 95.0 | -5.1 | 19.4 | 1.6
NS(=O)(=O)c1ccc(NC(=O)CSc2ccc3ccccc3n2)cc1 | x | 89.0 | -16.9 | -21.0 | x
Cc1nn(C)c(C)c1S(=O)(=O)N(CC(=O)NCc1ccco1)c1ccc(C(C)C)cc1 | 64.2* | x | -4.2 | 6.9 | 6.7
CCCNC(=O)CN(C1CCCCC1)S(C)(=O)=O | 91.0* | 100.0 | -1.3 | 7.2 | 9.0
CCOC(=O)c1cc([N+](=O)[O-])sc1NC(=O)c1ccc(S(=O)(=O)N2CC3(C)CC2CC(C)(C)C3)cc1 (stereo not drawn) | -53.5 | 96.0 | 16.3 | 1.4 | x
O=C(CNC(=O)c1cccc(OC(F)F)c1)OCc1cc(=O)n2cc(Br)ccc2n1 | 0.0 | 96.0 | 0.6 | 13.1 | x
Cc1ccccc1C(=O)N1CCC(C(=O)Nc2ccc(F)cc2)CC1 | -6.9 | 95.0 | -9.9 | -19.2 | x
O=C(C[n+]1ccccc1)N1CCCc2ccccc21 | 6.6 | 100.0 | -6.7 | 20.8 | x
Cc1cc(C)nc(NC(N)=NC(C)c2ccccc2)n1 (stereo not drawn) | 6.2 | x | 20.6 | 51.0* | x
SMILES | VLA-4 inh | ABCB6 inh 2 | PolyA inh | GASC-1 inh | VLA-4 allo CP
Cc1ccc(C(=O)N2CCC(C)CC2)cc1NC1=NC2CS(=O)(=O)CC2S1 (stereo not drawn) | 66.6* | 104.0 | 35.6 | 2.0 | -0.1
O=C(NCc1ccccc1)c1nc(S(=O)(=O)Cc2ccccc2)ncc1Cl | 24.6 | 102.0 | -22.8 | -42.9 | x
Cc1nn(CC(=O)Nc2ccccc2)c(=O)c2ccccc12 | 9.5 | 101.0 | -14.5 | -8.5 | x
C=CCN(CC=C)C(=S)NC(=O)c1ccc(OC)cc1 | 52.5* | 98.0 | -7.4 | -1.4 | 3.1
C[C@@H](NC(=O)[C@@H]1Cc2ccccc2CN1)C(=O)NC1CCCCC1 | 50.8* | 89.0 | 15.6 | 26.9 | -0.9
O=C(CSc1ccc2nnc(-c3cccnc3)n2n1)Nc1ccccc1 | -11.1 | 102.0 | 10.5 | 2.1 | x
CCN(C[C@H]1N[C@@](Cc2ccccc2)(C(=O)OC)[C@H]2C(=O)N(C)C(=O)[C@@H]12)C(=O)c1ccc(C)cc1 | 51.1* | 98.0 | x | x | 2.0
Cc1ccccc1CN1CCN(Cc2ccc3cccc(F)c3n2)CC1CCO (stereo not drawn) | 7.4 | 96.0 | -0.1 | 9.4 | x
Cc1ccc(C2=N/C(=C\N(C)C)C(=O)O2)cc1 | 1.9 | 100.0 | -18.1 | -5.8 | x
Cc1ccc(S(=O)(=O)N2CCOCC2)cc1C(=O)NC1CCN(Cc2ccccc2)CC1 | x | 98.0 | x | x | x
COc1ccccc1OCC(=O)Nc1ccccc1C(=O)NCc1ccco1 | 2.8 | 94.0 | 0.6 | 8.3 | x
CCCCn1c(SCC(=O)Nc2ccc3c(c2)CCC3)nc2ccccc2c1=O | 44.5 | 101.0 | 10.3 | 4.4 | -2.8
COc1ccc2c(c1)c1nnc(SCC(=O)N3C(C)CCCC3C)nc1n2C (stereo not drawn) | -0.5 | 88.0 | -14.9 | 8.6 | x
O=C(CCc1nnc2ccc(NCc3ccccc3Cl)nn12)NC1CCCC1 | 13.0 | 100.0 | 28.2 | 2.7 | x
Cc1ccc(NC(=O)CNc2cccc(C)c2C)c(C)c1 | 0.9 | 87.0 | 9.8 | -6.3 | x
O=C(CSc1nnc2c(Cl)cc(C(F)(F)F)cn12)NCc1ccc(F)cc1 | -0.5 | 98.0 | 36.0 | 7.1 | x
CC(C)C(=O)Nc1nnc(S(=O)(=O)N2CCCc3ccccc32)s1 | 51.3* | 101.0 | -7.6 | -0.9 | 2.7
CC(C)(C)OC(=O)N/N=C/c1ccc(Br)cc1 | 49.6* | 102.0 | 9.1 | -7.1 | 0.0
Cc1ccc(OCc2n[nH]c(=S)n2N)cc1C | -10.8 | 100.0 | 12.4 | 2.5 | x
CC(C)C(=O)Nc1nnc(S(=O)(=O)N2CCc3ccccc32)s1 | -6.7 | 102.0 | 18.9 | 15.4 | x
CC1CCCC(NC(=O)COC(=O)CCC(=O)c2ccc(F)cc2)C1C (stereo not drawn) | 5.4 | 98.0 | x | x | x
CCOc1ncnc2c1[nH]c1ccccc12 | 27.6 | 98.0 | -18.0 | -0.3 | 13.7
Cc1ccc(C(=O)N2CC(C)CC(C)C2)cc1NC1=NC2CS(=O)(=O)CC2S1 (stereo not drawn) | -7.4 | 97.0 | 13.4 | 3.2 | 1.6
COc1ccc(N(CC(=O)Nc2ccc(F)c(F)c2)S(=O)(=O)c2c(C)n[nH]c2C)cc1 | 4.1 | 95.0 | 2.8 | -2.2 | -0.2
CCN=C(Nc1ccc(Cl)cc1)c1cccnc1 | -1.8 | 96.0 | 21.6 | 2.1 | x
